Assay results taken from PubChem BioAssay (Tox21).
Results filed as inconclusive are left out. Active and inactive are the calls of the source. Unless noted, calls follow the shape of the dose curve; as a rule, active = well fitted curve in the direction sought with a large enough effect in the repeat runs; inconclusive = weak or mixed curves; inactive = no such curve, though single readings can be large; an effect the other way counts as inactive or inconclusive.

Key:
[1] = qHTS assay to identify small molecule agonists of the estrogen receptor alpha (ER-alpha) signaling pathway in the presence of an antagonist - cell viability counter screen (AID 1259386);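 also: series mostly up to about 92 µM; cells exposed to compounds for 22 h at 37 °C before the viability read; nearly all actives have a fitted effect of over 30% in size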
Summary of the method: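 Steps: 5-day stripped-FBS culture; seed and incubate 24hr; add ICI-182,780 (10.0nM final); pin 15-point compound titration; incubate 22hr at 37C; add CellTiter-Fluor at 21hr; read fluorescence.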

[2] = biological target: Progesterone receptor (Homo sapiens) (UniProt P06401); test: qHTS assay to identify small molecule agonists of the progesterone receptor (PR) signaling pathway (AID 1346784; calls by dose curve; also: nearly all actives have a fitted effect of over 30% in size)
Summary of the method: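 Agonist mode, quantitative HTS format in a HEK 293T line expressing a UAS-controlled beta-lactamase reporter; 16 hr compound exposure at 37C in 2% charcoal-stripped FBS, then LiveBLAzer B/G FRET fluorescence.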

[3] = biological target: Progesterone receptor (Homo sapiens) (UniProt P06401); test: qHTS assay to identify small molecule antagonists of the progesterone receptor (PR) signaling pathway (AID 1346795; active = well fitted inhibition curve with a large enough effect in the signal ratio in the repeat runs, not every such curve was filed as active; the % refers to the signal ratio)
Summary of the method: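 HEK293T PR-UAS-bla reporter cells in charcoal-stripped serum (2%) received compound after a 6 hr settling period, followed by R5020 agonist at 1 nM final; 16 hr incubation preceded the FRET substrate step and fluorescence measurement.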

[4] = qHTS assay to identify small molecule agonists of the progesterone receptor (PR) signaling pathway - cell viability counter screen (AID 1346799; calls by dose curve; also: nearly all actives have a fitted effect of over 45% in size)
Summary of the method: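 Counter screen for cytotoxicity: compound-treated PR-UAS-bla HEK293T cells (16 hr, 37C, 5% CO2) were assayed with CellTiter-Glo, luminescence measured after 30 min at room temperature.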

[5] = qHTS assay to identify small molecule antagonists of the TGF-beta/Smad signaling pathway - cell viability counter screen (AID 1346824); also: nearly all actives have a fitted effect of over 50% in size
Summary of the method: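 SBE-bla HEK 293T cells were plated overnight at 37 C, then given compounds in DMSO plus TGF-beta1 (added as 0.25 ng/mL solution) for 5 hr. After the bla read, CellTiter-Glo was added to the same wells and luminescence read after 30 min at room temperature.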

[6] = qHTS assay to identify small molecule agonists of the TGF-beta/Smad signaling pathway - cell viability counter screen (AID 1346829); also: top concentration of the series differs between compounds; nearly all actives have a fitted effect of over 45% in size
Summary of the method: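 Luminescence from CellTiter-Glo, read after a 30 min room-temperature incubation, gives cell viability of SBE-bla HEK 293T cells treated 5 hr with compounds at 37 C.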

[7] = qHTS assay to identify small molecule agonists of the TGF-beta/Smad signaling pathway (AID 1346859; active = well fitted activation curve with a large enough effect in the signal ratio in the repeat runs, not every such curve was filed as active; the % refers to the signal ratio; also: series mostly up to about 77 µM)
Summary of the method: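 Smad-responsive beta-lactamase reporter cells (HEK 293T) received compounds from DMSO stocks after overnight attachment, were incubated 5 hr, then treated 2 hr with FRET substrate before dual-emission fluorescence measurement (405 nm excitation).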

[8] = biological target: Thyrotropin-releasing hormone receptor (Homo sapiens) (UniProt P34981); test: qHTS assay to identify small molecule antagonists of the thyrotropin-releasing hormone receptor (TRHR) signaling pathway (AID 1346877; active = well fitted inhibition curve with a large enough effect in the repeat runs, not every such curve was filed as active; also: series mostly up to about 51 µM)
Summary of the method: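 Human TRHR in HEK293 cells; inhibition of the intracellular calcium rise triggered by 1 nM TRH was followed by fluorescence over 3 min. Compounds were run at 15 concentrations, three replicates each.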

[9] = biological target: Thyrotropin-releasing hormone receptor (Homo sapiens) (UniProt P34981); test: qHTS assay to identify small molecule agonists of the thyrotropin-releasing hormone receptor (TRHR) signaling pathway (AID 1346891; calls by dose curve;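 also: HEK293 cells expressing TRHR with calcium dye readout; series mostly up to about 58 µM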)
Summary of the method: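 Agonist-mode calcium mobilisation screen: TRHR-transfected HEK293 cells cultured overnight (18 h), dye-loaded for 2 h at 37 °C, exposed to compounds, and monitored by fluorescence for 3 min.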

[10] = qHTS assay to identify small molecule antagonists of the progesterone receptor (PR) signaling pathway - cell viability counter screen (AID 1346798); also: series mostly up to about 92 µM; nearly all actives have a fitted effect of over 50% in size
Summary of the method: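 Same-well multiplex: after 16 hr at 37C with compound and R5020 stimulation, HEK293T cells carrying a UAS-bla reporter received LiveBLAzer substrate (2 hr RT), then CellTiter-Glo (30 min RT) for luminescent viability.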
% is scaled to controls: 0 for no effect and ±100 for the full control effect.

Sequence of Thyrotropin-releasing hormone receptor (Homo sapiens) (P34981 whole entry, looked up): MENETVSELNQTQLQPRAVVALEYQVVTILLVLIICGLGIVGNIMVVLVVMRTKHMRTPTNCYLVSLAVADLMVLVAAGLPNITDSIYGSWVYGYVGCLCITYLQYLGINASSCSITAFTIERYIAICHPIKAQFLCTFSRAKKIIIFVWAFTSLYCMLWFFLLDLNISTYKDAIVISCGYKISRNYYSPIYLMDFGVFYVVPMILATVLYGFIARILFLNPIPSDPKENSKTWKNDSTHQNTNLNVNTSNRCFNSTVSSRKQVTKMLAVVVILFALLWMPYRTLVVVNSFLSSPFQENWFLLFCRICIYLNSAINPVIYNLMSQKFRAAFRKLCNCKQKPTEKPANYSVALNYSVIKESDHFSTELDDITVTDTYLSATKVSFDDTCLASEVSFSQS
Sequence of Progesterone receptor (Homo sapiens) (P06401 whole entry, looked up): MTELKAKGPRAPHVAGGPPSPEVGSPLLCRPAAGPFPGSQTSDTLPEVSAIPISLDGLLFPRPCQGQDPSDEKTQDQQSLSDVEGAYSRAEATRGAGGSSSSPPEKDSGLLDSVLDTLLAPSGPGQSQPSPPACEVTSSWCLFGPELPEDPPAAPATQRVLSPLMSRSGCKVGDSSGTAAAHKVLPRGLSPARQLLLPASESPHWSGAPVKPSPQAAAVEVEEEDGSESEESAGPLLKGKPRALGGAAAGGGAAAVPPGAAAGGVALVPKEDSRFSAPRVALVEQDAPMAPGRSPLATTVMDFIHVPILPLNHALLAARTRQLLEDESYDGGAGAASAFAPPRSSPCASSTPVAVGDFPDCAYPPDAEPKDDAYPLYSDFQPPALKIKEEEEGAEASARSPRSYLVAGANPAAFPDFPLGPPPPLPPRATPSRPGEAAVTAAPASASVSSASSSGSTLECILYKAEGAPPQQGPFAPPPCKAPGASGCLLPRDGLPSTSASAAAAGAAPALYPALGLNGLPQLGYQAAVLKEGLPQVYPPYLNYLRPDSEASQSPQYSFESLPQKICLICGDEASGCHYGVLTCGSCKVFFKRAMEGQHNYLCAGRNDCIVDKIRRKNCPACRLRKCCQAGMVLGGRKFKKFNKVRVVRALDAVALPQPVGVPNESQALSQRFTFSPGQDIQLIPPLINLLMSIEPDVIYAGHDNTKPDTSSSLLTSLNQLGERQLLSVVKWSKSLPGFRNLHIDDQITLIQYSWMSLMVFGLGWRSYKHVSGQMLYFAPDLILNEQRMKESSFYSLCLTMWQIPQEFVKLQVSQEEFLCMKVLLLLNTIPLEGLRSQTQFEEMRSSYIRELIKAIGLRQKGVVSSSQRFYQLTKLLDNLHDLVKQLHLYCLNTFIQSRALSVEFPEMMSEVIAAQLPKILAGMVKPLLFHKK

CS(C)=O
inactive: Potency [1] | Potency [2] | Potency [3] | Potency [4] | outcome [5] | outcome [6] | outcome [7]

CCCCCCCCCCCCCCCCCCCl
inactive: activity change, negative = cytotoxicity [1] -0.0193% [at 8.39 µM] | activation [2] -0.486% [at 8.39 µM] | activity change, negative = inhibition [3] 7.9% [at 8.39 µM] | activity change, negative = cytotoxicity [4] -1.64% [at 8.39 µM] | viability change, negative = cytotoxic [5] -4.8% [at 6.97 µM] | activity change, negative = cytotoxicity [6] 3.73% [at 6.97 µM] | activation [7] 1.95% [at 6.97 µM] | activity, negative = inhibition [8] 0.326% [at 4.65 µM] | activation [9] -0.417% [at 5.23 µM]

Clc1nc2ccccc2nc1Cl
inactive: Potency [1] | Potency [2] | Potency [3] | Potency [10] | outcome [5] | outcome [6] | outcome [7] | outcome [8] | outcome [9]

CC[C@H](NC(C)C)[C@H](O)c1ccc(O)c2[nH]c(=O)ccc12
inactive: Potency [1] | Potency [2] | Potency [3] | Potency [10] | outcome [5] | outcome [6] | outcome [7] | outcome [8] | outcome [9]

SCCOCCOCCS
inactive: Potency [1] | Potency [2] | Potency [3] | Potency [4] | outcome [5] | outcome [6] | outcome [7] | outcome [8] | outcome [9]

CCN(CCCCOC(=O)c1ccc(OC)c(OC)c1)C(C)Cc1ccc(OC)cc1 (centres undefined)
inactive: Potency [1] | Potency [2] | Potency [3] | Potency [10] | outcome [5] | outcome [6] | outcome [7] | outcome [8] | outcome [9]

CCCCC(CC)COCCC#N (centres undefined)
inactive: Potency [1] | Potency [2] | Potency [3] | Potency [10] | outcome [6] | outcome [7] | outcome [8] | outcome [9]

C=C(C)C(=O)OCCCCCCCCCCOC(=O)C(=C)C
inactive: Potency [1] | Potency [2] | Potency [3] | Potency [4] | outcome [5] | outcome [6] | outcome [7] | outcome [8] | outcome [9]

C(/C=C/C=C/Nc1ccccc1)=Nc1ccccc1
inactive: Potency [1] | Potency [2] | Potency [3] | Potency [10] | outcome [5] | outcome [6] | outcome [7] | outcome [8] | outcome [9]

CCC(C)CCCC(C)(C)O (centres undefined)
inactive: Potency [1] | Potency [2] | Potency [3] | Potency [4] | outcome [5] | outcome [6] | outcome [7] | outcome [8] | outcome [9]

C=CC(=O)NC(C)(C)C
inactive: Potency [1] | Potency [2] | Potency [3] | Potency [10] | outcome [5] | outcome [6] | outcome [7] | outcome [8] | outcome [9]

CC(C)(C(=O)O)c1ccc(C(O)CCCN2CCC(C(O)(c3ccccc3)c3ccccc3)CC2)cc1 (centres undefined)
inactive: Potency [1] | Potency [2] | Potency [3] | Potency [4] | outcome [5] | outcome [6] | outcome [7] | outcome [8] | outcome [9]

CC(C)(C)c1ccc(CCC=O)cc1
inactive: Potency [1] | Potency [2] | Potency [3] | Potency [10] | outcome [6] | outcome [7] | outcome [8] | outcome [9]

CC(CC(C#N)(c1ccccc1)C(C)C)N(C)C (centres undefined)
inactive: Potency [1] | Potency [2] | Potency [3] | Potency [4] | outcome [5] | outcome [6] | outcome [7]

C1=COCCC1
inactive: Potency [1] | Potency [2] | Potency [3] | Potency [10] | outcome [5] | outcome [6] | outcome [7] | outcome [8] | outcome [9]

O=C(O)COCC(=O)O
inactive: Potency [1] | Potency [2] | Potency [3] | Potency [10] | outcome [5] | outcome [6] | outcome [7] | outcome [8] | outcome [9]

CCOc1ccccc1O
inactive: Potency [1] | Potency [2] | Potency [3] | Potency [4] | outcome [5] | outcome [6] | outcome [7] | outcome [8] | outcome [9]

CCCCCCCCCCCCCCCCN
inactive: Potency [1] | Potency [2] | Potency [3] | Potency [10] | outcome [5] | outcome [6] | outcome [7] | outcome [8] | outcome [9]

CC(CN=Cc1ccccc1O)N=Cc1ccccc1O (centres undefined)
inactive: Potency [1] | Potency [2] | Potency [3] | Potency [4] | outcome [5] | outcome [6] | outcome [7] | outcome [8] | outcome [9]

COc1ccnc2c1CCCCC2S(=O)c1nc2ccccc2[nH]1 (centres undefined)
inactive: Potency [1] | Potency [2] | Potency [3] | Potency [10] | outcome [5] | outcome [6] | outcome [7] | outcome [8] | outcome [9]

CCOC(OCC)OCC
inactive: Potency [1] | Potency [2] | Potency [3] | Potency [4] | outcome [5] | outcome [6] | outcome [7]

O=C(Cl)c1ccc(F)c(Cl)c1
inactive: Potency [1] | Potency [2] | Potency [3] | Potency [10] | outcome [5] | outcome [6] | outcome [7] | outcome [8] | outcome [9]

C/C=C1\[C@H]2C=C(C)C[C@]1(N)c1ccc(=O)[nH]c1C2
inactive: Potency [1] | Potency [2] | Potency [3] | Potency [10] | outcome [5] | outcome [6] | outcome [7] | outcome [8] | outcome [9]

C=CC(=O)OCCCCCCCCCC
inactive: Potency [1] | Potency [2] | Potency [3] | Potency [10] | outcome [6] | outcome [7] | outcome [8] | outcome [9]

O=C(OCCCCCOC(=O)c1ccccc1)c1ccccc1
inactive: Potency [1] | Potency [2] | Potency [3] | Potency [4] | outcome [5] | outcome [6] | outcome [7] | outcome [8] | outcome [9]

O=C(O)c1ccccc1[N+](=O)[O-]
inactive: Potency [1] | Potency [2] | Potency [3] | Potency [4] | outcome [5] | outcome [6] | outcome [7] | outcome [8] | outcome [9]

CC(O)C(C)O (centres undefined)
inactive: Potency [1] | Potency [2] | Potency [3] | Potency [10] | outcome [5] | outcome [6] | outcome [7] | outcome [8] | outcome [9]
